Measurements from the supplement of paper PMC3545927.
This is one part of the list. The true hit rate is not given.

B1: HC1018 (peptide)
chain: CALPYIEQGMAGNASASA
B2: FS-846 (peptide)
chain: CAQDPRSGRSAGNASASA
B3: FS-416 (peptide)
chain: CAEQGRQGRSAGNASASA
B4: FS-57 (peptide)
chain: CALRSRSGRSAGNASASA
B5: FS-613 (peptide)
chain: CALRLRKGRSAGNASASA
B6: FS-1370 (peptide)
chain: CALRSRWGRSAGNASASA
B7: FS-1391 (peptide)
chain: CAQQHRQGRSAGNASASA
B8: FS-1057 (peptide)
chain: CAQRERSGRSAGNASASA
B9: HC1504 (peptide)
chain: CATNSRGENCAGNASASA
B10: HC1923 (peptide)
chain: CATTPCSGSAAGNASASA
B11: HC883 (peptide)
chain: CATGDFDSVIAGNASASA
B12: FS-65 (peptide)
chain: CANRGIGKRSAGNASASA
B13: FS-137 (peptide)
chain: CANLMRPKRSAGNASASA
B14: FS-433 (peptide)
chain: CAGSFRSLRSAGNASASA
B15: FS-1638 (peptide)
chain: CAKRRLQKRSAGNASASA
B16: FS-1206 (peptide)
chain: CAGSFRGKRSAGNASASA
B17: HC1166 (peptide)
chain: CACQRGYKGVAGNASASA
B18: HC2448 (peptide)
chain: CAEWEVPCHRAGNASASA
B19: HC1080 (peptide)
chain: CAIGSVGLGKAGNASASA
B20: HC1832 (peptide)
chain: CAETPCSGSWAGNASASA
B21: HC866 (peptide)
chain: CAGINAVAYYAGNASASA
B22: FS-2089 (peptide)
chain: CARSRKEVELAGNASASA
B23: FS-350 (peptide)
chain: CALKRRGKRSAGNASASA
B24: FS-358 (peptide)
chain: CALRKYPKRSAGNASASA
B25: FS-609 (peptide)
chain: CALKPRPKRSAGNASASA
B26: FS-754 (peptide)
chain: CADELRGKRSAGNASASA
B27: FS-1064 (peptide)
chain: CARKRAQKRSAGNASASA
B28: FS-14 (peptide)
chain: CACGGRGKRSAGNASASA

Molecular target: furin, P09958
Sequence (P09958 whole entry): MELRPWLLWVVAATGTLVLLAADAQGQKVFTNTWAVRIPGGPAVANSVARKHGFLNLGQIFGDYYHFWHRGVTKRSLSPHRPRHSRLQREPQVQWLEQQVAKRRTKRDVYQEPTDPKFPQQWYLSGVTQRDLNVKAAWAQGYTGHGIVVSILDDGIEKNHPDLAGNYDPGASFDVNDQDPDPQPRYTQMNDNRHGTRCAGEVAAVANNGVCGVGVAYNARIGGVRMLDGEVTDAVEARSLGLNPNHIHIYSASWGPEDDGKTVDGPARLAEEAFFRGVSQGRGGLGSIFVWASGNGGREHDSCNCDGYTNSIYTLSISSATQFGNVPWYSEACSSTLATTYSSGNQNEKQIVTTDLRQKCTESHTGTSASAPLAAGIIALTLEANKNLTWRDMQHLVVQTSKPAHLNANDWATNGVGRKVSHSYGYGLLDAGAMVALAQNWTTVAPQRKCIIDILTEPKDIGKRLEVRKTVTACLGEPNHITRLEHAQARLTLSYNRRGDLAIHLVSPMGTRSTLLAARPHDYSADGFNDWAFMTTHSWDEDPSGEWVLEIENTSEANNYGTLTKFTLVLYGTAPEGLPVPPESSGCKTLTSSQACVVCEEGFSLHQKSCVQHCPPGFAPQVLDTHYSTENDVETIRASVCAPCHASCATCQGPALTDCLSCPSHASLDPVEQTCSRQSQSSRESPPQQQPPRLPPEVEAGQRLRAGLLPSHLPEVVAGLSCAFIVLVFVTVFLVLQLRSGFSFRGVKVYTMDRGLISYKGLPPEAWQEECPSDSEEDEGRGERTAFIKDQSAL
Assay: furin cleavage Z-score vs untreated control; higher = more cleavage, active = 3.5 or more, inactive = 1 or less, 8 variable residues between constant flanks
Procedure, shortened: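 Purified furin cleaved 8-mer peptides that were fused to a cDNA oligonucleotide and held on magnetic beads by their N-terminus. Each 0.01 ml reaction used a 1:10 enzyme:substrate ratio in 50 mM HEPES pH 7.5 with CaCl2 and NaCl and ran 7.5, 15 or 30 min. Released DNA was adapter-tagged by PCR and sequenced, and read counts gave abundance. The cleavage Z-score came from log counts against furin-free reactions, lowess-adjusted and scaled by median absolute deviation.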

Row | Sequence | furin cleavage Z-score (7.5 min) | furin cleavage Z-score (15 min) | furin cleavage Z-score (30 min)
1 | B1 | -0.393 (inactive) | -0.653 (inactive) | 2.95
2 | B2 | 0.797 (inactive) | -0.812 (inactive) | -0.37 (inactive)
3 | B3 | -1.07 (inactive) | -0.0349 (inactive) | 0.708 (inactive)
4 | B4 | 4.75 (active) | 5.58 (active) | 4.32 (active)
5 | B5 | 2.52 | 2.83 | 0.738 (inactive)
6 | B6 | 6.03 (active) | 5.71 (active) | 6.06 (active)
7 | B7 | 6.09 (active) | 6.71 (active) | 6.63 (active)
8 | B8 | 4.28 (active) | 6.49 (active) | 6.16 (active)
9 | B9 | 0.0549 (inactive) | 0.267 (inactive) | 0.425 (inactive)
10 | B10 | 0.77 (inactive) | -1.08 (inactive) | -0.465 (inactive)
11 | B11 | -0.133 (inactive) | -1.34 (inactive) | -0.511 (inactive)
12 | B12 | 7.18 (active) | 8.2 (active) | 7.79 (active)
13 | B13 | 11.8 (active) | 11.3 (active) | 8.61 (active)
14 | B14 | -0.832 (inactive) | -0.397 (inactive) | -0.333 (inactive)
15 | B15 | 11.7 (active) | 9.73 (active) | 9.24 (active)
16 | B16 | 11.1 (active) | 11.4 (active) | 8.01 (active)
17 | B17 | -1.45 (inactive) | -3.75 (inactive) | -2.51 (inactive)
18 | B18 | 1.07 | 2.14 | 0.904 (inactive)
19 | B19 | 1.13 | 0.942 (inactive) | -0.856 (inactive)
20 | B20 | -0.56 (inactive) | -0.454 (inactive) | -0.69 (inactive)
21 | B21 | -0.468 (inactive) | -1.09 (inactive) | -1.09 (inactive)
22 | B22 | 0.0687 (inactive) | 0.38 (inactive) | -1.75 (inactive)
23 | B23 | 12.2 (active) | 12.5 (active) | 8.44 (active)
24 | B24 | 0.0194 (inactive) | 0.839 (inactive) | 1.49
25 | B25 | 10.8 (active) | 12.3 (active) | 9.88 (active)
26 | B26 | -0.105 (inactive) | 0.269 (inactive) | -1.01 (inactive)
27 | B27 | 8.12 (active) | 9.12 (active) | 7.74 (active)
28 | B28 | 8.41 (active) | 9.33 (active) | 7.54 (active)
